According to PubChem BioAssay (NCI):
Compounds without any hit were thinned out: in the full panel of roughly 79,000, 15% have a hit. No stated cut-off is given here; in the data, active means growth inhibition above about 70%; inactive means the rest.

Legend:
[1] = NCI Yeast Anticancer Drug Screen. Data for the rad50 strain (AID 155);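 further: 0% = growth of vehicle-only cultures of the same strain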; conditions: S. cerevisiae rad50 strain growth inhibition; at 50.0 µM; hits give high values
Procedure, shortened: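 Growth of the mutant yeast was measured after compound exposure and referenced to vehicle-treated cultures.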

[2] = NCI Yeast Anticancer Drug Screen. Data for the mec2-1 strain (AID 157); conditions: S. cerevisiae mec2-1 strain, at 50.0 µM, hits give high values
Procedure, shortened: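 Yeast mec2-1 mutant treated with compound. Readout: growth inhibition vs vehicle controls.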

[3] = NCI Yeast Anticancer Drug Screen. Data for the sgs1 mgt1 strain (AID 161);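 further: 0% = growth of cultures given vehicle only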; conditions: S. cerevisiae sgs1 mgt1 strain, at 50.0 µM, hits give high values
Procedure, shortened: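 Inhibition of yeast growth, normalised to vehicle-treated controls, is reported for a strain bearing genetic alterations in DNA damage repair.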

[4] = NCI Yeast Anticancer Drug Screen. Data for the cln2 rad14 strain (AID 165);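 further: 0% = growth equal to vehicle treated cultures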; conditions: S. cerevisiae cln2 rad14 strain, at 50.0 µM, hits give high values
Procedure, shortened: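 cln2 rad14 yeast strain; compound exposure; growth inhibition read vs vehicle controls.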

[5] = NCI Yeast Anticancer Drug Screen. Data for the bub3 strain (AID 167); conditions: S. cerevisiae bub3 mutant strain, at 50.0 µM, hits give high values
Procedure, shortened: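 Whole-cell yeast assay. The mutant strain was incubated with compounds, and growth inhibition was determined by comparison with vehicle-treated cells.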

[6] = NCI Yeast Anticancer Drug Screen. Data for the mlh1 rad18 strain (AID 175); conditions: S. cerevisiae mlh1 rad18 strain growth inhibition; at 50.0 µM; hits give high values
Procedure, shortened: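 Yeast w/ defined DNA-repair lesions; compound exposure; growth vs vehicle controls → % inhibition.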

Measured: growth inhibition

Cc1ccc(C(C(=O)O)c2ccc(C)cc2)cc1
inactive: [1] 45.5% | [2] 2.25% | [3] 44.9% | [4] 27.4% | [5] 22.1% | [6] 29.2%

C=C(C)COCc1ccc(C(C)(C)CC(C)(C)C)cc1
inactive: [1] -14.6% | [2] -10.3% | [3] -9.85% | [4] -23.5% | [5] -15.4% | [6] 1.55%

CO[C@H]1C[C@H]2CC[C@@]1(C)C2(C)C
inactive: [1] 8.85% | [2] 12.6% | [3] 3.7% | [4] -18.9% | [5] 0.4% | [6] -5.55%

Cc1ccc(S(=O)(=O)N2C(=N)C(=S)N(C)C2=O)cc1
inactive: [1] -42.9% | [2] -10.3% | [3] -15.4% | [4] -30.4% | [5] -15.8% | [6] 12.4%

CCC/C(=C(\C)c1ccccc1)c1ccccc1
inactive: [1] 46.1% | [2] 33.6% | [3] 37.7% | [4] 14.1% | [5] -11.5% | [6] 33.3%

c1ccc2c(c1)[nH]c1c2ncc2[nH]c3ccccc3c21
inactive: [1] -2.7% | [2] 2.85% | [3] -7.35% | [4] -60.2% | [5] -1.8% | [6] 7.25%

O=C(CSc1nc2ccccc2c2ccccc12)c1ccccc1
inactive: [1] 9.25% | [2] -42.5% | [3] -4.4% | [4] -52% | [5] -42.8% | [6] 12.8%

CC1=C(c2ccc(C)cc2)NC(=S)C(C)C(c2ccc(C)cc2)=N1 (stereo unspecified)
inactive: [1] -11.2% | [2] -24.6% | [3] 15.3% | [4] 8.15% | [5] 0.95% | [6] 19.8%

CC(=O)Nc1cc2c(cc1Cl)-c1ccc(Br)cc1C2
inactive: [1] 6.35% | [2] -12.8% | [3] -2.25% | [4] -23.4% | [5] 0.85% | [6] -19.7%

NC1C(O)OCC(O)C1O (stereo unspecified)
inactive: [1] -0.35% | [2] 9.3% | [3] 10.2% | [4] 7.25% | [5] 19.4% | [6] 23.1%

O=C1CC(=O)N2CCCCC2N1 (stereo unspecified)
inactive: [1] -17.7% | [2] -5.15% | [3] -0.25% | [4] -10.9% | [5] 6.4% | [6] -25.7%

Cc1ccc(OP2(Oc3ccc(C)cc3)=NP(Oc3ccc(C)cc3)(Oc3ccc(C)cc3)=NP(Oc3ccc(C)cc3)(Oc3ccc(C)cc3)=N2)cc1
inactive: [1] 10.6% | [2] -4.15% | [3] -17.6% | [4] -4.5% | [5] 2.7% | [6] 0.4%

Cc1c(C2CC(=O)N(c3ccccc3)C2=O)c2ccccc2n1C (stereo unspecified)
inactive: [1] -6.25% | [2] -6% | [3] -7.4% | [4] -33.7% | [5] 1.85% | [6] -8.25%

CCCCCCCCN1N=C(C)CCC1=O
inactive: [1] -7.55% | [2] -9.2% | [3] -0.45% | [4] -23.7% | [5] -25.7% | [6] -8.55%

COC1(c2ccccc2)OC(=O)C(C)(C)c2ccccc21 (stereo unspecified)
inactive: [1] -5.1% | [2] 7.65% | [3] 14.2% | [4] 22.1% | [5] 13.9% | [6] 3.55%

O=c1[nH]cnc2c1CNC2
inactive: [1] 9.5% | [2] -2.5% | [3] -10.4% | [4] -65.8% | [5] -18.4% | [6] 1.6%

COc1cc(N(Cc2ccc3oc(=O)c(-c4ccccc4)nc3c2)Cc2ccc3oc(=O)c(-c4ccccc4)nc3c2)cc(OC)c1OC
inactive: [1] 29.6% | [2] -2.45% | [3] 13.5% | [4] -35.1% | [5] 15% | [6] 9.15%

COc1cccc(C)c1C(O)CC1CCCN1 (stereo unspecified)
inactive: [1] 21.6% | [2] 3.75% | [3] 7.2% | [4] 29.8% | [5] 11.7% | [6] 6.05%

CCc1ccc(/C(C#N)=C/c2cccc3ccccc23)cc1
inactive: [1] 2.45% | [2] -11.1% | [3] -0.6% | [4] -1.9% | [5] 4.05% | [6] -5.25%

Cc1cccc(Oc2ccc(C(F)(F)F)cc2[N+](=O)[O-])c1C
inactive: [1] -32.2% | [2] -2.15% | [3] 2.55% | [4] -45.4% | [5] 45.3% | [6] -15.2%

C=CC(O)CCCCCC (stereo unspecified)
inactive: [1] -4.9% | [2] -27.8% | [3] -22.4% | [4] -5.1% | [5] -10.2% | [6] -20.7%

CCOC(=O)CNC(=O)C(Cc1cnc[nH]1)NC(=O)CNC(=O)OCc1ccccc1 (stereo unspecified)
inactive: [1] 1.15% | [2] -2.15% | [3] 9.75% | [4] -23.9% | [5] 1.1% | [6] 9.2%

CCCCCCCCCCCCOP(=O)(O)OP(=O)(O)OCC1OC(n2ccc(N)nc2=O)CC1O (stereo unspecified)
inactive: [1] 27.9% | [2] 21.5% | [3] 27.6% | [4] 17.1% | [5] 22.1% | [6] 18.2%

COc1ccccc1C1C2=C(COC2=O)Oc2cc3c(cc21)OCO3 (stereo unspecified)
inactive: [1] -20.8% | [2] -8.25% | [3] -29.1% | [4] 3.75% | [5] 0.4% | [6] -11.9%

COc1cc(-c2ccc(N=Nc3ccc(N)nc3N)c(OC)c2)ccc1N=Nc1ccc(N)nc1N
inactive: [1] 6.9% | [2] -3.9% | [3] 23.3% | [4] 12.4% | [5] -1.45% | [6] 11.7%

COc1ccc2c3c(c(C(=O)O)oc13)CCC2
inactive: [1] 3.85% | [2] -3.05% | [3] -3.8% | [4] -5.8% | [5] -15.3% | [6] 16.8%

COc1ccc2c(c1)C(Cc1ccc(Oc3cc(CC4c5cc(OC)ccc5CC[N+]4(C)C)ccc3OC)cc1)[N+](C)(C)CC2 (stereo unspecified)
inactive: [1] -5.9% | [2] 2.75% | [3] -7.45% | [4] -9.55% | [5] -6.5% | [6] -12.2%

CC(C)=CCCC(C)(OC1OC(COC2OCC(O)C(O)C2O)C(O)C(O)C1O)C1CCC2(C)C1C(O)CC1C3(C)CCC(OC4OC(CO)C(O)C(O)C4OC4OC(CO)C(O)C(O)C4O)C(C)(C)C3CCC12C (stereo unspecified)
inactive: [1] -15.8% | [2] -26.1% | [3] -6.05% | [4] 6.6% | [5] 4.55% | [6] 18.4%

N/N=C/c1cccn1-c1ccccc1Cl
inactive: [1] 33.8% | [2] 15.3% | [3] 26.9% | [4] 0.35% | [5] 28.2% | [6] 14.8%

Cc1cc2nc(C(O)C(O)C(O)C(O)c3nc4cc(C)c(C)cc4[nH]3)[nH]c2cc1C (stereo unspecified)
inactive: [1] 18.9% | [2] 3.35% | [3] -9.2% | [4] -1.2% | [5] -8.65% | [6] -0.85%

CC1(C)C(N)C(C)(C)C1N (stereo unspecified)
inactive: [1] -0.05% | [2] -14.5% | [3] -0.3% | [4] 11.8% | [5] 17.1% | [6] 2.3%

CCOC(=O)/C(=C/c1ccc(C(=O)OC)cc1)N(CC)CC
inactive: [1] -26.5% | [2] -20.5% | [3] -12.1% | [4] 12.2% | [5] -20.1% | [6] -25.8%

COc1cc(C)c(C(=O)/C=C/c2cc(OC)c(O)c(OC)c2)cc1O
inactive: [1] 55.7% | [2] 36.9% | [3] 39.6% | [4] 35.6% | [5] 46.2% | [6] 46.7%

Cc1onc(-c2ccccc2)c1NC(=O)OCc1ccc(-c2cc(C(F)(F)F)cc(C(F)(F)F)c2)o1
inactive: [1] -0.4% | [2] -14.9% | [3] -2.65% | [4] 9.7% | [5] 4.4% | [6] 11.8%

C1CCCN(NC2=NCCO2)CC1
inactive: [1] 18.8% | [2] 4.8% | [3] 7.3% | [4] 5.95% | [5] 1.45% | [6] 25.9%

NC(=S)N/N=C/C=C/c1ccco1
inactive: [1] 8.9% | [2] 0.25% | [3] 30.6% | [4] -41.5% | [5] 20.3% | [6] 52%
